Screening data (PubChem BioAssay)
FLuc modulator: qHTS profiling assay for firefly luciferase inhibitor/activator using purifed enzyme and Km concentrations of substrates (counterscreen for miR-21 project) | Luciferin 4-monooxygenase (Photinus pyralis), P08659 | purified FLuc, Km substrates, luminescence inhibition | 6.9% of 360,000 active | Potency, µM (highest dose often 57.5 µM), hits mostly inhibitors; note: nearly all actives have a fitted effect of over 55% in size
Target sequence (P08659 whole entry, looked up): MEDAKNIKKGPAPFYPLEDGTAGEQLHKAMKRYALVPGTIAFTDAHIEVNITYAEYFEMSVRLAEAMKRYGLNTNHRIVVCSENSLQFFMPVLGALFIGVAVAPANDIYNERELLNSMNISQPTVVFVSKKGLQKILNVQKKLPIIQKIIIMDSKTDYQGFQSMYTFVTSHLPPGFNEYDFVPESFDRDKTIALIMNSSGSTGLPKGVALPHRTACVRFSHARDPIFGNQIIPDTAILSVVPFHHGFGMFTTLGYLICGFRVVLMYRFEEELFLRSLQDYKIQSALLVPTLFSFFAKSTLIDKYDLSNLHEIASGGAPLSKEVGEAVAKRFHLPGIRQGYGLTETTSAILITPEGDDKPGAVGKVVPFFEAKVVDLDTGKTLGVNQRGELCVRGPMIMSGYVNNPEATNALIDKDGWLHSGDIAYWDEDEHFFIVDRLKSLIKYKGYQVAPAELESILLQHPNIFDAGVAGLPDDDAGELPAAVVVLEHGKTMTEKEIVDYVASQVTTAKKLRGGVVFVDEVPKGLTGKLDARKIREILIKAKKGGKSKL
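Purified P. pyralis luciferase (10nM final) with 10uM D-luciferin and 10uM ATP (Km levels) in 50mM Tris acetate pH 7.5, 10mM Mg acetate, 0.01% Tween-20, 0.05% BSA; qHTS 6-point titration, ~60 µM downward; luminescence read.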
ELG1 genotoxic: qHTS screen for small molecules that induce genotoxicity in human embryonic kidney (HEK293T) cells expressing luciferase-tagged ELG1; HEK293T ELG1-luciferase reporter, luminescence, 16 h; Potency, µM (titrated, usually from 46 µM), usual class: activators; 1.3% of 330,000 active; AID 504466, 2011; note: nearly all actives have a fitted effect of over 60% in size
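Luminescence read-out: rising ELG1-luciferase signal, reflecting elevated ELG1 protein under genetic stress, flags genotoxic compounds. Cells were treated for 16 hr at 37 °C before ONE-Glo detection.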
SMN2 splice up: qHTS Assay for Enhancers of SMN2 Splice Variant Expression. HEK293 SMN2-luciferase splicing reporter, luminescence, 30-36 h. Potency, µM (top dose mostly 46.1 µM), actives largely listed as activators. 2.8% of 210,000 active. AID 1458, 2008; note: nearly all actives have a fitted effect of over 55% in size
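HEK293 cells carry an SMN2 minigene-luciferase reporter in which exon 7 inclusion puts luciferase in frame. Cells were seeded at 2000 cells/well, attached for 10-12 hours, then exposed to compounds for 30-36 hours at 37C before ONE-Glo luminescence.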
NPC1 prom act: qHTS Assay for NPC1 Promoter Activators; 2.4% of 320,000 active; Potency, µM (series often up to 9.22 µM), hits mostly activators; Huh7 NPC1 promoter luciferase reporter, 24 h; AID 485313, 2010; note: nearly all actives have a fitted effect of over 60% in size
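Luminescence from an NPC1 promoter-driven luciferase reporter in stably transfected Huh7 cells was measured after 24 h compound treatment at 37 °C, followed by 10 min ambient incubation with luciferase detection reagent.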
Rab9 promoter act: qHTS Assay for Rab9 Promoter Activators | AID 485297, 2010 | Potency, µM (top dose mostly 9.22 µM), most hits filed as activators | 2.8% of 320,000 active | Huh7 Rab9 promoter-luciferase reporter, luminescence, 24 h; note: nearly all actives have a fitted effect of over 60% in size
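Luminescence from Amplite-detected luciferase (10 minutes, ambient) reports Rab9 promoter activation. Before that, stable Rab9-luciferase Huh7 cells (1500/well, reduced-serum OP-MEM I plus 10% FBS) were exposed to compound for 24 hours at 37C.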
Numbers stand for hits; i = inactive; ? = inconclusive; nt = not tested or not shown; [ ] = remark or other dose. Compounds with a hit are over-represented: about 7.4% of the library has one in this group of screens. Calls come from the whole dose curve; as a rule, active = well fitted curve in the direction sought with a large enough effect; inconclusive = small, poorly fitted or top-dose-only effect, or another doubt; inactive = no such curve, though single readings can be large; an effect the other way counts as inactive or inconclusive.

SMILES | FLuc modulator | ELG1 genotoxic | SMN2 splice up | NPC1 prom act | Rab9 promoter act
CCOC(=O)c1cnc(SCC(=O)c2ccc(C)cc2)nc1N | i | i | i | i | i
Cc1ccc(C(=O)c2ccccc2C(=O)OCC(=O)Nc2ccc(SC(F)F)cc2)cc1 | i | i | i | i | i
O=C(NCCCN1CCN(c2ccc(F)cc2)CC1)c1cc2c(Cl)nc3ccccc3c2s1 | i | nt | i | nt | nt
CCOC(=O)Cc1cc(=O)n2[nH]c(-c3ccc(C)cc3)cc2n1 | 19µM | ? | i | i | i
O=C(OCc1nnc(-c2ccc(Cl)cc2)o1)C12CC3CC(CC(O)(C3)C1)C2 | 5.4µM | ? | i | 2.8µM | 2.2µM
CC1=NN(c2ccccc2)C(=O)/C1=C/c1cccc(C)c1 | 24µM | i | nt | i | i
CC(C)(C)NC(=S)Nc1ccc(Br)cc1 | 19µM | i | i | i | i
N=c1oc2ccccc2cc1C(=O)Nc1ccc(F)cc1 | 0.849µM | 5.17µM | nt | 0.794µM | 0.501µM
O=C(CSc1nc2ccccc2n1-c1ccccc1)Nc1ncc(Cl)cc1Cl | i | i | 4.5µM | i | i
COc1cc(C(=O)NC2CCN(CC(=O)NC3CCCCC3)CC2)cc(OC)c1OC | i | i | nt | i | i
CCC/C(=N\NC(=O)c1csc(C)c1C)c1cccs1 | 4.8µM | 10µM | 16µM | ? | 3.2µM
FC(F)(F)c1cc(-c2ccccc2)nc(N2CCCCCC2)n1 | i[2.3 µM] | i | i | i | i
COc1ccc(CCNc2oc(-c3ccc(C)cc3)nc2C#N)cc1OC | i | i | i | i | i
Cc1noc(C)c1CSc1nc2ccccc2s1 | ? | ? | i | i | i
CC(=O)c1cccc(NS(=O)(=O)c2ccc(N/C=C\C(=O)c3ccc(C)cc3)cc2)c1 | i | i | i | i | i
COc1ccc(C2=Nc3ccccc3OC2)cc1 | 0.85µM | 0.52µM | ? | 1.6µM | 1.6µM
Cc1nc2ccc(NC(=O)N(C(C)C)C(C)C)cc2s1 | ? | ? | i | i | i
NC(=O)c1cc(Cl)ccc1OCC(=O)Nc1ccc2c(c1)OCO2 | 0.849µM | ? | nt | 1.41µM | 1.26µM
Cc1cc(C)c2nc(N3CCCC(C(=O)NCc4ccccc4F)C3)sc2c1 (stereo not given) | i | nt | i | nt | nt
CC(=O)Cc1nsc(NC(=O)c2ccc(-c3ccccc3Cl)o2)n1 | 11µM | ? | 11µM | i | i
O=C1OC(c2ccccc2)=N/C1=C\N1CCCCC1 | 9.5µM | ? | ? | 2.8µM | 3.5µM
CC(=O)Nc1cc(Cl)c(N=Cc2ccc(O)cc2O)cc1Cl | i | i | i | i | i
COc1ccc(S(=O)(=O)Nc2cc3c(cc2NCc2ccccc2)n(C)c(=O)n3C)cc1OC | ? | nt | 3.55µM | nt | nt
COc1cc(/C=N/NC(=O)c2sc3nc(C)cc(C)c3c2N)ccc1O | 5.4µM | i | nt | i | i
COCCNc1oc(-c2ccc(C)cc2)nc1C#N | 12µM | 5.6µM | 10µM | ? | 3.5µM
SMILES | FLuc modulator | ELG1 genotoxic | SMN2 splice up | NPC1 prom act | Rab9 promoter act
COc1ncccc1-c1nnn(-c2ccc(F)cc2)n1 | 5.4µM | 9.2µM | nt | 2.8µM | 4µM
CN(C)C(=O)c1nc2ccccc2s1 | ? | i | i | i | i
O=C(Nc1ncc(Cc2ccc(Cl)cc2)s1)c1ccc2c(c1)CC(c1ccccc1)OC2=O (stereo not given) | i | nt | i | nt | nt
C/C(NC(=O)c1cccc(F)c1)=C1/C(=O)C[C@@H]2[C@H]1C2(C)C | 10.7µM | ? | i | i | i
CC1CCN(c2nc3ccc(C(=O)N4CCN(Cc5ccccc5)CC4)cc3s2)CC1 | 16.9µM | ? | i | i | i
COc1ccc(-c2coc3cc(OC)cc(O)c3c2=O)cc1 | 1.5µM | ? | 13µM | 0.63µM | 1µM
Cc1ccc(NC(=O)CCCc2ccccc2)nc1 | 16.9µM | ? | 15.8µM | ? | 3.98µM
CCc1ccc(NC(=O)c2sc3nc4n(c(=O)c3c2C)CCC4)cc1 | 15µM | i | nt | i | ?
O=C(NCCc1ccc(Cl)cc1)c1cc2ccccn2n1 | i | i | nt | i | i
COc1cc2c(cc1OC)C(C)N(C(=O)c1cc(C)on1)CC2 (stereo not given) | i | ? | nt | i | i
CCOc1ccc(CNC(=O)c2ccc(NC(=O)c3nsc4ccccc34)cc2)cc1 | 7.57µM | nt | nt | nt | nt
N#Cc1ccccc1Sc1ccccc1C(=O)Nc1ccc2ccccc2c1 | i | i | i | i | i
O=c1c2ccccc2nc(N2CCN(c3cccc(Cl)c3)CC2)n1-c1ccccc1 | i | nt | i | nt | nt
O=c1c2c3c(sc2nc2n1N=C(c1cccs1)CS2)CCCC3 | 0.19µM | ? | i | 0.63µM | 0.63µM
Cc1no[n+]([O-])c1COc1ccc(/C=C2\NC(=S)NC2=O)cc1 | i | i | i | i | i
O=C1c2ccccc2-c2nnc(-c3ccccc3)cc21 | 0.48µM | i | ? | 1.3µM | 0.56µM
O=C(NNC(=O)c1ccc2c(=O)n3c(nc2c1)CCC3)c1ccc(F)cc1 | i | i | nt | i | i
O=C(OCC(=O)N1CCCc2ccccc21)c1ccccc1[N+](=O)[O-] | 15µM | ? | nt | ? | ?
COC(=O)Nc1nnc(/C=C/c2ccc(OC)cc2)s1 | 6.01µM | ? | 8.91µM | ? | 3.55µM
FC(F)(F)c1ccccc1-c1nc(-c2ccncc2)no1 | ? | i | nt | i | i
CCc1nnc(NS(=O)(=O)c2ccc(NC(=O)OC)cc2)s1 | i | i | i | i | i
COc1ccc(-n2ncc(C(=O)Nc3ccc4c(c3)OCCO4)c2C2CCN(C(=O)OC(C)(C)C)CC2)cc1 | i | nt | nt | nt | nt
Cc1cccc(N2CCN(c3ncnc4c3cnn4-c3ccc(Cl)cc3)CC2C)c1 (stereo not given) | i | nt | nt | nt | nt
COc1ccc(-n2nnc(-c3nsc(NC(=O)c4cccs4)n3)c2C)cc1OC | i | nt | nt | nt | nt
COc1ccc(-c2csc(/N=C/N(C)C)n2)cc1OC | ? | ? | i | i | i
SMILES | FLuc modulator | ELG1 genotoxic | SMN2 splice up | NPC1 prom act | Rab9 promoter act
Cc1ccc(OCCCN2CCOCC2)c([N+](=O)[O-])c1 | 21µM | ? | ? | ? | ?
CNc1ncnc2c1ncn2[C@H]1C[C@H](O)[C@@H](CO)O1 | nt | nt | i | nt | nt
O=C(COC(=O)Cc1ccccc1F)Nc1ccc2c(c1)OCCO2 | 17µM | i | i | i | i
O=C(Nc1cccc(Cl)c1Cl)c1cc2nc(-c3ccc(Cl)cc3)cc(C(F)(F)F)n2n1 | i | nt | i | nt | nt
Cc1ccc2nc(-c3cccc(N)c3)[nH]c2c1 | 0.95µM | ? | 2.2µM | 0.79µM | 1.6µM
C[C@@]12CCC(O)C[C@H]1CCc1ccccc12 (stereo not given in full) | nt | nt | i | nt | nt
COc1ccc(/C=C/C(=O)c2ccc(OC)cc2OC)cc1 | 12µM | i | nt | i | i
CN(C)CC#Cc1cncc(C(=O)NNC(=O)Nc2ccc(Cl)cc2)c1 | 23.9µM | i | nt | i | i
CCC(=O)Oc1c(Sc2ccc(Cl)cc2)c(C)nn1C(C)(C)C | i | nt | i | nt | nt
Cc1c(C(=O)Nc2cnccn2)oc2ccccc12 | 15.1µM | ? | 11.2µM | i | i
CC1(C)Cc2c(sc(/N=C/N3CCCCCC3)c2C#N)C(C)(C)N1 | i | i | i | i | i
